Of roughly 7,900 targets only a part is listed; those with a hit were picked by preference. About 0.6% of all pairs of compound and target were hits.
Legend:
Assay in all cases: log2 fold change, soluble protein after heating vs DMSO (PISA); higher = thermal stabilisation; K562 cells, 10 uM, 30 min; active = over 0.2 and 3.5 SD of the protein, either way, in both replicates (recomputed)
[1] = compound: C1COCCN1CCN2C3=CC=CC=C3N=C2NC(=O)C4=CC(=CC=C4)[N+](=O)[O-] [IRAK-1-4 Inhibitor I]
Summary of the method: (§1)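 Soluble protein was quantified by TMTpro 16plex LC-MS/MS after channel sums were equalised. It was obtained as the supernatant after 21,000xg for 90 min from pooled aliquots of K562 cells (2×10^6 cells/mL, 10 μM compound, 30 min) heated for 3 min across 48°C-58°C and extracted in PBS with 0.5% NP-40 at 4°C. Thermal stability values are relative to control samples and come from duplicates. They are given as log2 fold changes.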

[2] = compound: C=CC(=O)N1CCC[C@@H](n2nc(-c3ccc(Oc4ccccc4)cc3)c3c(N)ncnc32)C1 [ibrutinib]
Summary of the method: as §1

[3] = compound: CC(=O)c1cnc2ccc(-c3cc(Cl)c(O)c(Cl)c3)nc2c1N[C@H]1CC[C@H](CN(C)C)CC1
Summary of the method: as §1

[4] = compound: CC(C)(C)Cn1c(N)nc2ccc(-c3[nH]c(C(C)(C)C)nc3-c3ccc(F)cc3)nc21 [ralimetinib]
Summary of the method: as §1

[5] = compound: CC(C)C1=C2N=C(C=C(N2N=C1)NCC3=CC=CC=C3)NCCCCCCN
Summary of the method: as §1

[6] = compound: CC(C)C[C@@H](C=O)NC(=O)[C@H](CC(C)C)NC(=O)[C@H](CC(C)C)NC(=O)OCc1ccccc1
Summary of the method: as §1

[7] = compound: CC(C)N(C[C@H]1O[C@@H](n2cnc3c(N)ncnc32)[C@H](O)[C@@H]1O)[C@H]1C[C@@H](CCc2nc3cc(C(C)(C)C)ccc3[nH]2)C1 [pinometostat]
Summary of the method: as §1

[8] = compound: CC1=C(C(CC(=O)N1)C2=CC=C(C=C2)C(F)(F)F)C(=O)NC3=C(C=C4C(=C3)C=NN4)F
Summary of the method: as §1

[9] = compound: CC1=C(C2=C(C=C1)C(=O)C3=CC=CC=C3N2CCCN)C
Summary of the method: as §1

[10] = compound: CC1=C(C=C(C=C1)NC(=O)C2=CC(=CC=C2)C(C)(C)C#N)NC3=CC4=C(C=C3)N=CN(C4=O)C
Summary of the method: as §1

[11] = compound: CC1=C(C=C(C=C1)NC(=O)C2=CC(=CC=C2)N(C)C)NC(=O)C3=CC=C(C=C3)O
Summary of the method: as §1

[12] = compound: CC1=CC=C(C=C1)SC2=C3C=C(SC3=CN=C2)C(=O)N
Summary of the method: as §1

[13] = compound: CC1=NC(=CC=C1)C2=C(N=C(N2)C(C)(C)C)C3=CC4=NC=CN=C4C=C3
Summary of the method: as §1

[14] = compound: CCCS(=O)(=O)Nc1ccc(F)c(C(=O)c2c[nH]c3ncc(-c4ccc(Cl)cc4)cc23)c1F [vemurafenib]
Summary of the method: as §1

[15] = compound: CCCS(=O)(=O)Nc1ccc(F)c(C(=O)c2c[nH]c3ncc(Cl)cc23)c1F
Summary of the method: as §1

[16] = compound: CCCc1cc(C)[nH]c(=O)c1CNC(=O)c1cc(-c2ccnc(N3CCN(C)CC3)c2)cc2c1cnn2C(C)C
Summary of the method: as §1

[17] = compound: CCN(CC)Cc1ccc2cc(COC(=O)Nc3ccc(C(=O)NO)cc3)ccc2c1 [givinostat]
Summary of the method: as §1

[18] = compound: CCN(CCCOc1ccc2c(Nc3cc(CC(=O)Nc4cccc(F)c4)[nH]n3)ncnc2c1)CCOP(=O)(O)O [barasertib]
Summary of the method: as §1

[19] = compound: CC(C)(O)CC(=O)NCCn1ccc2ncnc(Nc3ccc(Oc4cccc(C(F)(F)F)c4)c(Cl)c3)c21
Summary of the method: as §1

[20] = compound: CCCCN(Cc1ccc(C(=O)NO)cc1)C(=O)Nc1ccccc1 [Nexturastat A]
Summary of the method: as §1

Measured: log2 fold change

SYNE2 isoform 2 (UniProt Q8WXH0)
inactive: [1] 0.046 | [2] -0.037 | [3] 0.059 | [4] 0.01 | [5] 0.078 | [6] 0.059 | [7] -0.024 | [8] 0 | [9] 0.044 | [10] -0.084 | [11] 0.014 | [12] 0.064 | [13] -0.131 | [14] -0.04 | [15] 0 | [16] -0.171 | [17] 0.43 | [18] 0.079

SMARCA4 (UniProt P51532)
UniProt P51532, sequence (P51532 whole entry, looked up): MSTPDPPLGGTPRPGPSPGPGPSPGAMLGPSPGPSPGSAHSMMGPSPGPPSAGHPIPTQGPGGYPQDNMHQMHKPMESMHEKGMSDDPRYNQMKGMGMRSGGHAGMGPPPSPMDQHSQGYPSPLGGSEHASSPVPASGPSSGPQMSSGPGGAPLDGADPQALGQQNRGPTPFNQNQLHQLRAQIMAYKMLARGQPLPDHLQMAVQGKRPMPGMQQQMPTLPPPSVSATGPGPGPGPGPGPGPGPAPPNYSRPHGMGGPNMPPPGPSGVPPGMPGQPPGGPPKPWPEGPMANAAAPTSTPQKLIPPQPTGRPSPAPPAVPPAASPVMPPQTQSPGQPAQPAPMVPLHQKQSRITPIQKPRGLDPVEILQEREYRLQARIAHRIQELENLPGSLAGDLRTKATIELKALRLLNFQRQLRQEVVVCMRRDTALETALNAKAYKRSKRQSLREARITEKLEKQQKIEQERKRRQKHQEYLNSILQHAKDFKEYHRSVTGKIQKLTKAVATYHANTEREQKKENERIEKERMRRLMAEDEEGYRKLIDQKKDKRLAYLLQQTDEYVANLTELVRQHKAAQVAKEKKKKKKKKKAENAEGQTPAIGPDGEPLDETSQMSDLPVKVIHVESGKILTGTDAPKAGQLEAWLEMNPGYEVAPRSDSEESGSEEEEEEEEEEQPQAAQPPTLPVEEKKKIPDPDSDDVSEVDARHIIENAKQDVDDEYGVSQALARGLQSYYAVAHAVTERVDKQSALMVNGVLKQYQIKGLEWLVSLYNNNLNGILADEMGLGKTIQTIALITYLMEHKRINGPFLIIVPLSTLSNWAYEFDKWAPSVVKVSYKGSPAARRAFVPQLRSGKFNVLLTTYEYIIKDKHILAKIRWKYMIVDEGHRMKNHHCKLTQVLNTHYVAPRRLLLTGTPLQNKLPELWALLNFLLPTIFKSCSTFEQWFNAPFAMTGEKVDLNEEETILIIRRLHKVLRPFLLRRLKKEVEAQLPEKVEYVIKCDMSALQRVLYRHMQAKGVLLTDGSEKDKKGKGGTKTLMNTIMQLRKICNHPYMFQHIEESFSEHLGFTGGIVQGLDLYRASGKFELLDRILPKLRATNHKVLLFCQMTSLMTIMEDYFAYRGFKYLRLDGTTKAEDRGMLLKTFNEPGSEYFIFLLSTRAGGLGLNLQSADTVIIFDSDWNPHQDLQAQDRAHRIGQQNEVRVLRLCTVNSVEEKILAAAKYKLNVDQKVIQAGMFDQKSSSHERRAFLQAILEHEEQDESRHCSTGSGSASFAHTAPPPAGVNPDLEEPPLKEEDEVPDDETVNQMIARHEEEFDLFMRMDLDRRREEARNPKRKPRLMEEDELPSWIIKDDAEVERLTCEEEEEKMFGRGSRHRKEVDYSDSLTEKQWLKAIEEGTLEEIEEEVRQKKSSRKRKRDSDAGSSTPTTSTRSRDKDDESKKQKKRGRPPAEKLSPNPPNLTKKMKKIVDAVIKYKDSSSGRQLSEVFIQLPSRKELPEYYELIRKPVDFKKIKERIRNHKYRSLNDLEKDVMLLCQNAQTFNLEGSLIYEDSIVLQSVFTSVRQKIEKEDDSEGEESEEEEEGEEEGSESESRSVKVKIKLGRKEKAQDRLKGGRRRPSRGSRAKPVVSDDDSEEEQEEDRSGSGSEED
inactive: [1] -0.155 | [2] -0.136 | [3] -0.056 | [4] 0.255 | [19] 0.027 | [5] -0.397 | [6] 0.16 | [7] 0.193 | [10] 0.039 | [11] -0.111 | [12] -0.296 | [13] -0.028 | [20] 0.351 | [14] -0.261 | [15] -0.556 | [16] -0.084 | [17] 0.159 | [18] 0.137

TAX1BP1 (UniProt Q86VP1)
inactive: [1] -0.015 | [2] -0.007 | [3] -0.195 | [4] 0.066 | [19] -0.008 | [5] -0.124 | [6] 0.076 | [7] 0.088 | [8] 0.075 | [9] -0.006 | [10] 0.031 | [11] -0.005 | [12] -0.014 | [13] -0.026 | [20] -0.014 | [14] -0.003 | [15] 0.011 | [16] -0.055 | [17] -0.033 | [18] -0.061

STK39 (UniProt Q9UEW8)
active: [3] -0.3
inactive: [1] 0.048 | [2] -0.006 | [4] 0.022 | [19] -0.09 | [5] -0.124 | [6] -0.018 | [7] -0.02 | [8] 0.013 | [9] 0.007 | [10] -0.049 | [11] 0.006 | [12] -0.016 | [13] 0.033 | [20] 0.018 | [14] 0.015 | [15] 0.032 | [16] 0.053 | [17] 0.033 | [18] 0.033

TM7SF3 (UniProt Q9NS93)
UniProt Q9NS93, sequence (Q9NS93 whole entry, looked up): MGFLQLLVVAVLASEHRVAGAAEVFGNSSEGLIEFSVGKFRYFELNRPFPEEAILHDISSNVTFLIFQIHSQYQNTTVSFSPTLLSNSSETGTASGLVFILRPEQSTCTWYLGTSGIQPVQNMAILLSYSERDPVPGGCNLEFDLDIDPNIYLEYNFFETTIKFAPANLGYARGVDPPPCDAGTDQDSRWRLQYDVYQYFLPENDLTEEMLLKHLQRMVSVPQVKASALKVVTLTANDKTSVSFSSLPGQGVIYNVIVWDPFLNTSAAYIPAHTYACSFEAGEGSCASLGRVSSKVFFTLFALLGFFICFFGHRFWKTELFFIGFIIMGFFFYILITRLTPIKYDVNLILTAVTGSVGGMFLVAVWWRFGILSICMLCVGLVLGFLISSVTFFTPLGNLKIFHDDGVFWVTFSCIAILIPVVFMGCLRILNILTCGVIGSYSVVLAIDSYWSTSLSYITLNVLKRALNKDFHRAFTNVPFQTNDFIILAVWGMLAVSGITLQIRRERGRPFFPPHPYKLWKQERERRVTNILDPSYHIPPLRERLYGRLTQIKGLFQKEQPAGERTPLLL
active: [5] -0.485
inactive: [1] -0.06 | [2] 0.014 | [3] 0.055 | [4] -0.068 | [6] 0.01 | [7] -0.036 | [8] 0.016 | [9] 0.057 | [10] -0.033 | [11] -0.054 | [12] 0.005 | [13] 0.017 | [15] -0.019 | [16] -0.027 | [17] 0.06 | [18] 0.045

SLC8B1 (UniProt Q6J4K2)
UniProt Q6J4K2, sequence (Q6J4K2 whole entry, looked up): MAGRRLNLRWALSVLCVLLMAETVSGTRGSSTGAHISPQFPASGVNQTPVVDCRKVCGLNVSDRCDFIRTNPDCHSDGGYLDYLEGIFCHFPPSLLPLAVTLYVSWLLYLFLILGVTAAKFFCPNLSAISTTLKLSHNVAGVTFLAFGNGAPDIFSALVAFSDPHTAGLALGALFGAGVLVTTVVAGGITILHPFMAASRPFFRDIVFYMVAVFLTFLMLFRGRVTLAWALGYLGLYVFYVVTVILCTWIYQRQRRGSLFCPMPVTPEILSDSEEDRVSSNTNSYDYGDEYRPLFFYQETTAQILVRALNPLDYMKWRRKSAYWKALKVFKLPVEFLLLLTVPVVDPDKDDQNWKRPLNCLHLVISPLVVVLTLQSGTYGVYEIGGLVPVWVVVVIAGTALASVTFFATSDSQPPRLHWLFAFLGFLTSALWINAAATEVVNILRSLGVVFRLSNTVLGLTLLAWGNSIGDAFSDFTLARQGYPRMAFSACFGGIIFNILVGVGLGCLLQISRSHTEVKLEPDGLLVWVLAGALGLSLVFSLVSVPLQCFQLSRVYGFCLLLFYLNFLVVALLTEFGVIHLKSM
inactive: [1] 0.096 | [2] -0.091 | [3] 0.112 | [4] -0.093 | [5] -0.378 | [6] 0.048 | [7] 0.019 | [11] 0.038 | [12] -0.28 | [13] -0.022 | [14] -0.075 | [15] -0.021 | [17] 0.069 | [18] -0.167

TGFBR1 isoform 2 (UniProt P36897)
active: [3] 0.329
inactive: [1] -0.004 | [2] 0.006 | [4] 0.072 | [19] -0.043 | [5] 0.025 | [6] 0.049 | [7] -0.047 | [8] -0.022 | [9] 0.019 | [10] -0.112 | [11] 0.023 | [12] -0.058 | [20] 0.038 | [14] 0.044 | [15] 0.028 | [16] -0.062 | [17] 0.07 | [18] -0.028

SYK (UniProt P43405)
active: [20] 0.901
inactive: [1] -0.192 | [2] 0.056 | [3] -0.277 | [4] 0.241 | [19] -0.1 | [5] 0.128 | [6] 0.048 | [7] 0.19 | [9] -0.425 | [11] 0.015 | [12] -0.025 | [13] -0.386 | [14] -0.097 | [15] -0.058 | [17] 0.307 | [18] -0.094

TBC1D20 isoform 3 (UniProt Q96BZ9)
inactive: [1] 0.02 | [2] 0.004 | [3] -0.124 | [4] -0.104 | [19] -0.087 | [5] -0.099 | [6] -0.017 | [7] 0 | [8] -0.061 | [10] -0.048 | [11] 0.04 | [12] 0.128 | [13] 0.037 | [20] 0 | [14] 0.083 | [15] 0.166 | [16] -0.14 | [17] 0.076 | [18] 0.034

TEX30 (UniProt Q5JUR7)
UniProt Q5JUR7, sequence (Q5JUR7 whole entry, looked up): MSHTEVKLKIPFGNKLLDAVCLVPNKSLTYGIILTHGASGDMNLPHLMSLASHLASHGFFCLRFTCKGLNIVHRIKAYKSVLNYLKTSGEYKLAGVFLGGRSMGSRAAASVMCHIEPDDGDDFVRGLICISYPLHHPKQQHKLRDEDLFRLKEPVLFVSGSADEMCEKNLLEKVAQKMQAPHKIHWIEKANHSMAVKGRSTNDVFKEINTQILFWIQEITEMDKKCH
inactive: [1] -0.013 | [2] 0.08 | [3] -0.048 | [4] 0.053 | [19] -0.251 | [5] -0.075 | [6] 0.03 | [7] 0.105 | [8] 0.061 | [9] 0.028 | [11] -0.182 | [12] 0.047 | [13] -0.062 | [20] 0.009 | [14] 0.138 | [15] 0.037 | [16] -0.119 | [17] -0.146 | [18] 0.019

SLC25A4 (UniProt P12235)
active: [20] -0.228
inactive: [1] 0.032 | [2] 0.068 | [3] 0.016 | [4] -0.007 | [19] 0.009 | [5] 0.089 | [6] 0.004 | [7] -0.02 | [8] -0.031 | [9] -0.013 | [10] 0.041 | [11] 0.029 | [12] 0.073 | [13] 0.017 | [14] -0.028 | [15] -0.02 | [16] -0.032 | [17] -0.049 | [18] -0.009

THRAP3 (UniProt Q9Y2W1)
active: [3] -0.581
inactive: [1] -0.116 | [2] 0.01 | [4] -0.026 | [19] -0.032 | [5] -0.12 | [6] 0.075 | [7] 0.057 | [8] 0.066 | [9] -0.018 | [10] -0.008 | [11] 0.004 | [12] -0.056 | [13] -0.035 | [20] 0.109 | [14] 0.063 | [15] -0.01 | [16] 0.197 | [17] 0.093 | [18] -0.099

SLC30A10 (UniProt Q6XR72)
UniProt Q6XR72, sequence (Q6XR72 whole entry, looked up): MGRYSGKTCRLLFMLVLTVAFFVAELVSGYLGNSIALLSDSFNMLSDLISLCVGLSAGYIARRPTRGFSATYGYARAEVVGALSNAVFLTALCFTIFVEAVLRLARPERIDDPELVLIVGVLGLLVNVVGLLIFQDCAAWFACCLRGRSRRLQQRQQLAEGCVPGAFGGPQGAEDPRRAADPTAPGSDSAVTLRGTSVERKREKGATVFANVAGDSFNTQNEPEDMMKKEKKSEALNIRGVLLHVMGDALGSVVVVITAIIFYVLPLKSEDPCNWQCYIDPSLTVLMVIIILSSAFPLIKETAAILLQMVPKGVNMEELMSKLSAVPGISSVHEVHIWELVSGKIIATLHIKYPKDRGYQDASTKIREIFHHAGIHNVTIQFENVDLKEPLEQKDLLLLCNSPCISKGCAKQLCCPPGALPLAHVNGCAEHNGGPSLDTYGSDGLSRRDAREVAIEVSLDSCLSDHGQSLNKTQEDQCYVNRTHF
active: [20] -0.545
inactive: [1] 0.05 | [2] -0.08 | [3] -0.019 | [4] -0.014 | [19] -0.079 | [5] 0.035 | [6] -0.054 | [7] -0.032 | [8] 0.035 | [9] 0.12 | [10] 0.028 | [11] -0.102 | [12] 0.131 | [13] 0.001 | [14] -0.031 | [15] -0.073 | [16] -0.086 | [17] -0.002 | [18] -0.025

TJP1 (UniProt Q07157)
active: [3] -0.443
inactive: [1] -0.033 | [2] 0.03 | [4] 0.028 | [19] -0.02 | [5] -0.003 | [6] 0.014 | [7] 0.037 | [8] 0.007 | [9] 0.034 | [10] 0.03 | [11] -0.039 | [12] 0.011 | [13] -0.012 | [20] -0.005 | [14] 0.041 | [15] 0.065 | [16] -0.021 | [17] 0.102 | [18] 0.033

SLC44A2 isoform 2 (UniProt Q8IWA5)
UniProt Q8IWA5, sequence (Q8IWA5 whole entry, looked up): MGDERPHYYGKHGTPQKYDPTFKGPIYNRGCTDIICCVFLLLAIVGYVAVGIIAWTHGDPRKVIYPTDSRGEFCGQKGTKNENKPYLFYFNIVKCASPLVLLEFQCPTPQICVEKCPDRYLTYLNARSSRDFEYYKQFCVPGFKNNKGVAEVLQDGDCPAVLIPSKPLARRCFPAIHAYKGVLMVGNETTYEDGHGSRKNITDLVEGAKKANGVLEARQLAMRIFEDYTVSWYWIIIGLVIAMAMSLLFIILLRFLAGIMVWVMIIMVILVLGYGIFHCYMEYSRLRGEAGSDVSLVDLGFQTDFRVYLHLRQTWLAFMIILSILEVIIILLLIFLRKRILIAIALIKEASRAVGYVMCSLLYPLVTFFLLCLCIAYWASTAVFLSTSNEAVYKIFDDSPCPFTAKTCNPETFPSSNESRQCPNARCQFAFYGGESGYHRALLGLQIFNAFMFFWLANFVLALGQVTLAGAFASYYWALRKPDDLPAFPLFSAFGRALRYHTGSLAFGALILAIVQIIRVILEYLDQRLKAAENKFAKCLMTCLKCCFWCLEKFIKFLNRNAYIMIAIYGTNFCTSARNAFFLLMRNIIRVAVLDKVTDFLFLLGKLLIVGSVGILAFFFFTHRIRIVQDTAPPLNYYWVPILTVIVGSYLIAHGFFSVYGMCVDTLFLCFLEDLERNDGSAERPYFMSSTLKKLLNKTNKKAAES
inactive: [1] 0.092 | [2] 0.055 | [3] 0.034 | [4] -0.128 | [19] -0.006 | [6] -0.047 | [7] 0.056 | [8] -0.078 | [9] 0.034 | [10] 0.084 | [11] -0.033 | [13] -0.024 | [20] 0.05 | [14] 0.038 | [16] -0.029 | [17] -0.027 | [18] -0.012
active: [5] 0.296

SNX15 (UniProt Q9NRS6)
UniProt Q9NRS6, sequence (Q9NRS6 whole entry, looked up): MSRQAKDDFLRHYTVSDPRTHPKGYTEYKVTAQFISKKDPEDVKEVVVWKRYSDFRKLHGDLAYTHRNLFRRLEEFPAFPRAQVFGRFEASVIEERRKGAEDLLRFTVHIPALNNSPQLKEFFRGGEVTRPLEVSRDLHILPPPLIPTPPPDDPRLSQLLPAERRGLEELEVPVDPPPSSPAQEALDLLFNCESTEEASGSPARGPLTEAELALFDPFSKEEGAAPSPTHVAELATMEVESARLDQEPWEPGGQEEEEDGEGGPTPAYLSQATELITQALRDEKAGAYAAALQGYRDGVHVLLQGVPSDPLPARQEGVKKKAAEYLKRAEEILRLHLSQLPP
inactive: [1] -0.031 | [2] -0.112 | [3] -0.111 | [4] -0.051 | [6] 0.021 | [7] -0.069 | [8] -0.099 | [9] -0.016 | [10] -0.25 | [11] -0.009 | [12] -0.015 | [13] -0.089 | [14] -0.122 | [15] -0.021 | [16] 0.061 | [18] 0.012

SRFBP1 (UniProt Q8NEF9)
UniProt Q8NEF9, sequence (Q8NEF9 whole entry, looked up): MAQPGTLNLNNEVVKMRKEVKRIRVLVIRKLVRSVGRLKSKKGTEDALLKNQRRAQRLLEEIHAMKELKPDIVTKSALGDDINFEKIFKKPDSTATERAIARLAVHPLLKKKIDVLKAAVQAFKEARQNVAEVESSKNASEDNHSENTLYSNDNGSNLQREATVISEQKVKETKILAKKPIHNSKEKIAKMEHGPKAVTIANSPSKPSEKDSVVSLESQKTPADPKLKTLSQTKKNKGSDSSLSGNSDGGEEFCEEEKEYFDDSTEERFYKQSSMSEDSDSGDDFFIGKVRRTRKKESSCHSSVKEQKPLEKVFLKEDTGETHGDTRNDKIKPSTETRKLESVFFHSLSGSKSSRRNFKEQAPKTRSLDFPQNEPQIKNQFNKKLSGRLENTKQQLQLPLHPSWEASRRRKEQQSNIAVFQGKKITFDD
inactive: [1] -0.081 | [2] -0.037 | [3] -0.099 | [4] -0.022 | [19] 0.091 | [5] 0.137 | [6] 0.25 | [7] 0.018 | [8] 0.21 | [9] 0.023 | [10] 0.008 | [11] -0.019 | [12] -0.127 | [13] -0.025 | [20] 0.111 | [15] -0.012 | [16] -0.012 | [17] -0.061 | [18] -0.045

— the supplement of paper PMC10849652
